Laboratory results from the supplement of paper PMC10849652.
Of roughly 7,900 targets only a part is listed; those with a hit were picked by preference. About 0.6% of all pairs of compound and target were hits. Unmarked numbers belong to inactive results.

Key:
Experiment in all cases: log2 fold change, soluble protein after heating vs DMSO (PISA); higher = thermal stabilisation; K562 cells, 10 uM, 30 min; active = over 0.2 and 3.5 SD of the protein, either way, in both replicates (recomputed)
IRAK-1-4 Inhibitor I = compound: C1COCCN1CCN2C3=CC=CC=C3N=C2NC(=O)C4=CC(=CC=C4)[N+](=O)[O-] [IRAK-1-4 Inhibitor I]
Procedure, shortened: (§1)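 K562 cells at 2×10^6 cells/mL were given 10 μM compound for 30 min. Aliquots then went through 3 min of heating across 48°C-58°C, were pooled, and were extracted in PBS with 0.5% NP-40 at 4°C, and the supernatant after 21,000xg for 90 min was quantified by TMTpro 16plex LC-MS/MS with channel sums equalised. Thermal stability relative to control samples, from duplicates, is given as log2 fold change.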

ibrutinib = compound: C=CC(=O)N1CCC[C@@H](n2nc(-c3ccc(Oc4ccccc4)cc3)c3c(N)ncnc32)C1 [ibrutinib]
Procedure, shortened: as §1

pinometostat = compound: CC(C)N(C[C@H]1O[C@@H](n2cnc3c(N)ncnc32)[C@H](O)[C@@H]1O)[C@H]1C[C@@H](CCc2nc3cc(C(C)(C)C)ccc3[nH]2)C1 [pinometostat]
Procedure, shortened: as §1

[1] = compound: CC1=C(C2=C(C=C1)C(=O)C3=CC=CC=C3N2CCCN)C
Procedure, shortened: as §1

[2] = compound: CC1=C(C=C(C=C1)NC(=O)C2=CC(=CC=C2)C(C)(C)C#N)NC3=CC4=C(C=C3)N=CN(C4=O)C
Procedure, shortened: as §1

[3] = compound: CC1=CC=C(C=C1)SC2=C3C=C(SC3=CN=C2)C(=O)N
Procedure, shortened: as §1

[4] = compound: CC1=NC(=CC=C1)C2=C(N=C(N2)C(C)(C)C)C3=CC4=NC=CN=C4C=C3
Procedure, shortened: as §1

vemurafenib = compound: CCCS(=O)(=O)Nc1ccc(F)c(C(=O)c2c[nH]c3ncc(-c4ccc(Cl)cc4)cc23)c1F [vemurafenib]
Procedure, shortened: as §1

[5] = compound: CCCS(=O)(=O)Nc1ccc(F)c(C(=O)c2c[nH]c3ncc(Cl)cc23)c1F
Procedure, shortened: as §1

barasertib = compound: CCN(CCCOc1ccc2c(Nc3cc(CC(=O)Nc4cccc(F)c4)[nH]n3)ncnc2c1)CCOP(=O)(O)O [barasertib]
Procedure, shortened: as §1

[6] = compound: CC(=O)c1cnc2ccc(-c3cc(Cl)c(O)c(Cl)c3)nc2c1N[C@H]1CC[C@H](CN(C)C)CC1
Procedure, shortened: as §1

[7] = compound: CC(C)(O)CC(=O)NCCn1ccc2ncnc(Nc3ccc(Oc4cccc(C(F)(F)F)c4)c(Cl)c3)c21
Procedure, shortened: as §1

[8] = compound: CC(C)C1=C2N=C(C=C(N2N=C1)NCC3=CC=CC=C3)NCCCCCCN
Procedure, shortened: as §1

[9] = compound: CC1=C(C(CC(=O)N1)C2=CC=C(C=C2)C(F)(F)F)C(=O)NC3=C(C=C4C(=C3)C=NN4)F
Procedure, shortened: as §1

Nexturastat A = compound: CCCCN(Cc1ccc(C(=O)NO)cc1)C(=O)Nc1ccccc1 [Nexturastat A]
Procedure, shortened: as §1

givinostat = compound: CCN(CC)Cc1ccc2cc(COC(=O)Nc3ccc(C(=O)NO)cc3)ccc2c1 [givinostat]
Procedure, shortened: as §1

[10] = compound: CCCc1cc(C)[nH]c(=O)c1CNC(=O)c1cc(-c2ccnc(N3CCN(C)CC3)c2)cc2c1cnn2C(C)C
Procedure, shortened: as §1

ralimetinib = compound: CC(C)(C)Cn1c(N)nc2ccc(-c3[nH]c(C(C)(C)C)nc3-c3ccc(F)cc3)nc21 [ralimetinib]
Procedure, shortened: as §1

[11] = compound: CC(C)C[C@@H](C=O)NC(=O)[C@H](CC(C)C)NC(=O)[C@H](CC(C)C)NC(=O)OCc1ccccc1
Procedure, shortened: as §1

[12] = compound: CC1=C(C=C(C=C1)NC(=O)C2=CC(=CC=C2)N(C)C)NC(=O)C3=CC=C(C=C3)O
Procedure, shortened: as §1

Sequence of UniProt Q629K1 (Q629K1 whole entry, looked up): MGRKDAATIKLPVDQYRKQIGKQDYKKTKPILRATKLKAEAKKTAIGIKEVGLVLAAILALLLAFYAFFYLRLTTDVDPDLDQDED
Sequence of UniProt Q96LJ8 (Q96LJ8 whole entry, looked up): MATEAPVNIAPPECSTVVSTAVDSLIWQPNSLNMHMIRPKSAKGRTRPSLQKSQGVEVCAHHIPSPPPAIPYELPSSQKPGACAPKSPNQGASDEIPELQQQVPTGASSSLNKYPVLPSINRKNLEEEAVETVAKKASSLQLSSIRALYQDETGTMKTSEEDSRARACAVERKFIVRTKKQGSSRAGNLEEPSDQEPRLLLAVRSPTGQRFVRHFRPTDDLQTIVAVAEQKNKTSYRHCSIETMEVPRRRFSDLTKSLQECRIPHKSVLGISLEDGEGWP
Sequence of UniProt Q8NE00 (Q8NE00 whole entry, looked up): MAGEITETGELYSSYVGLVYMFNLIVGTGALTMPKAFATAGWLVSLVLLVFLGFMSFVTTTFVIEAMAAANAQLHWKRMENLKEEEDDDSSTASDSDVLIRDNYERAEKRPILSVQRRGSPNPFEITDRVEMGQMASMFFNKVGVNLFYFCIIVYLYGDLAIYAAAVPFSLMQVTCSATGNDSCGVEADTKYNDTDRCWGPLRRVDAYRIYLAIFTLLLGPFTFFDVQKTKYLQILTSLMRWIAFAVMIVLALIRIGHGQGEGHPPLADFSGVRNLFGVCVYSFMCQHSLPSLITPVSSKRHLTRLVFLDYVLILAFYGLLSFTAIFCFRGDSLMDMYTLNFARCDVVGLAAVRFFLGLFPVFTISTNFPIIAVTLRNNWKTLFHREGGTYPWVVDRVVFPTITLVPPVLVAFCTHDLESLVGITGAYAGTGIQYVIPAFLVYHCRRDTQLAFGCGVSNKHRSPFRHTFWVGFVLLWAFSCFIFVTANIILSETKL
Sequence of UniProt Q9C035 (Q9C035 whole entry, looked up): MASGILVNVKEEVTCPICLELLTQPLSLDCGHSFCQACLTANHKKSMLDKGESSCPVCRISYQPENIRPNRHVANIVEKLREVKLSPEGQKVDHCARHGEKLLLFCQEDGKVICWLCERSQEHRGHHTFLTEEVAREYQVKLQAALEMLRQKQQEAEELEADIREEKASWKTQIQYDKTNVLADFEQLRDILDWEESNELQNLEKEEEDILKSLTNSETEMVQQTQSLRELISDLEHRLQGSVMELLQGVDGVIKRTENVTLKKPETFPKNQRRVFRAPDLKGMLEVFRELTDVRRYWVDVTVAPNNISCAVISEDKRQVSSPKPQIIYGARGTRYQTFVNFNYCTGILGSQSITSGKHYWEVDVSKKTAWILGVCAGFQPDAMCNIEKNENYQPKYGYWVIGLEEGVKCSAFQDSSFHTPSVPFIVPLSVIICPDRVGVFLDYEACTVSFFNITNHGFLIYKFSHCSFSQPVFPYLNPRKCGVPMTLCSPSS
Sequence of UniProt P57081 (P57081 whole entry, looked up): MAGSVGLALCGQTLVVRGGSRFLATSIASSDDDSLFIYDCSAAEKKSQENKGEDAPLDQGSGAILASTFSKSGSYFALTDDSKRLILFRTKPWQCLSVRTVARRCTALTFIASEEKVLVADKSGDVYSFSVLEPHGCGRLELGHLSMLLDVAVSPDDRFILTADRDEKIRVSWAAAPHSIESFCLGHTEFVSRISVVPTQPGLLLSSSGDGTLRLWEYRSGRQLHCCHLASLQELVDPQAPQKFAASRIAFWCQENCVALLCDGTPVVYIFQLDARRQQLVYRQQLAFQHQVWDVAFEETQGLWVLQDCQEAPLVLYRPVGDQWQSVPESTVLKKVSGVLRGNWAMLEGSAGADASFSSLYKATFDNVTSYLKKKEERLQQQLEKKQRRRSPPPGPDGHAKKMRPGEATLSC
Sequence of UniProt Q86TN4 (Q86TN4 whole entry, looked up): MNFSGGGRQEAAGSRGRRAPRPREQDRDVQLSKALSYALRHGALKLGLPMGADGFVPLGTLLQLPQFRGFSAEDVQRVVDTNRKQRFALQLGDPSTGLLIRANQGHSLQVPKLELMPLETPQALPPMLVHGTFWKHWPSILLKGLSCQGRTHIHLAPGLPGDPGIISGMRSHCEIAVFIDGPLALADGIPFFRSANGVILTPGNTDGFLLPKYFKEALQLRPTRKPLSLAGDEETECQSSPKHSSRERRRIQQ
Sequence of UniProt Q9BZM6 (Q9BZM6 whole entry, looked up): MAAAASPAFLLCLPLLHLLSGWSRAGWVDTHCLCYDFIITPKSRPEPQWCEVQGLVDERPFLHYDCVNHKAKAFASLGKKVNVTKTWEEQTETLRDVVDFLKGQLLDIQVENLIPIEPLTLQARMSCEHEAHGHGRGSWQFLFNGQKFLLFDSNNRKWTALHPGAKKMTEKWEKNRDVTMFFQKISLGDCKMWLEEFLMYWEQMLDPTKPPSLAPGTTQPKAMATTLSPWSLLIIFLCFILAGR
Sequence of UniProt Q15906 (Q15906 whole entry, looked up): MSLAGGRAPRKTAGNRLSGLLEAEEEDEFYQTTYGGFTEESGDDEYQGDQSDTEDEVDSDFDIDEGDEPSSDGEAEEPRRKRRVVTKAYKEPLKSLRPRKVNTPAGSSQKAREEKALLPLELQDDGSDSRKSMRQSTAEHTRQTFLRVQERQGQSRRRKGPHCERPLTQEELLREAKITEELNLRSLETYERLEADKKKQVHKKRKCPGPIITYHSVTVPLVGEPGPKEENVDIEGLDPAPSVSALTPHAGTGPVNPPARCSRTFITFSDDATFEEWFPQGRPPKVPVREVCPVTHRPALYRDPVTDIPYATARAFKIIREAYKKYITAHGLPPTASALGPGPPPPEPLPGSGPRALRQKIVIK
Sequence of UniProt Q86XT9 (Q86XT9 whole entry, looked up): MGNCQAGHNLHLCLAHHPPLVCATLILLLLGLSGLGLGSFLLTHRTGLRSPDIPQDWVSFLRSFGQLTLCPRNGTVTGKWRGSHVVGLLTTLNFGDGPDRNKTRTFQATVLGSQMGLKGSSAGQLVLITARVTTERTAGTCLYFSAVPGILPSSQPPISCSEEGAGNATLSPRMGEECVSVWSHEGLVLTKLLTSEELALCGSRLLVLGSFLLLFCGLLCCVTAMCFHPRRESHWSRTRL
Sequence of UniProt P98170 (P98170 whole entry, looked up): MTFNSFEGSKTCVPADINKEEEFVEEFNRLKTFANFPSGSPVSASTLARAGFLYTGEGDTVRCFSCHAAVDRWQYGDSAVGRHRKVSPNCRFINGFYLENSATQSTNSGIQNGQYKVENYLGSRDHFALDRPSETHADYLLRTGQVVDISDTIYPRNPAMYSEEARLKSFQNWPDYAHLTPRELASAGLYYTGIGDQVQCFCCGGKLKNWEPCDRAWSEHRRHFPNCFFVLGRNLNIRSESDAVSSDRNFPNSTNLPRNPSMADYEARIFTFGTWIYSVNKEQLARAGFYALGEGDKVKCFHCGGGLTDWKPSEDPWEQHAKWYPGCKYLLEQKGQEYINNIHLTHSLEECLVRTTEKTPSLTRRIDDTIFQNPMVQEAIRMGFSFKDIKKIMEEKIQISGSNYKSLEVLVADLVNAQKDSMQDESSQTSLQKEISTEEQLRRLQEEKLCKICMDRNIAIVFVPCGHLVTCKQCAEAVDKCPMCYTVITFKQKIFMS

| Target | log2 fold change (IRAK-1-4 Inhibitor I) | log2 fold change (ibrutinib) | log2 fold change (pinometostat) | log2 fold change [1] | log2 fold change [2] | log2 fold change [3] | log2 fold change [4] | log2 fold change (vemurafenib) | log2 fold change [5] | log2 fold change (barasertib) | log2 fold change [6] | log2 fold change [7] | log2 fold change [8] | log2 fold change [9] | log2 fold change (Nexturastat A) | log2 fold change (givinostat) | log2 fold change [10] | log2 fold change (ralimetinib) | log2 fold change [11] | log2 fold change [12] |
| --- | --- | --- | --- | --- | --- | --- | --- | --- | --- | --- | --- | --- | --- | --- | --- | --- | --- | --- | --- | --- |
| TUBA4A (UniProt C9JJQ8) | -0.203 | -0.076 | -0.121 | -0.042 | -0.019 | 0.022 | 0.138 | 0.053 | -0.065 | 0.136 | – | – | – | – | – | – | – | – | – | – |
| TMEM219 (UniProt Q86XT9) | – | 0.115 | – | -0.134 | 0.021 | 0.02 | – | 0.172 | -0.107 | -0.187 | 0.083 | -0.015 | 0.007 | 0.031 | 0.311 | -0.029 | – | – | – | – |
| WDR46, A0A0G2JJL1 | -0.153 | 0.054 | 0.325 | -0.353 | -0.161 | -0.229 | -0.254 | -0.09 | 0.078 | -0.248 | – | 0.269 | 0.003 | 0.005 | 0.194 | 0.15 | 0.19 | – | – | – |
| TRIM5 (UniProt Q9C035) | – | – | – | 0.047 | -0.063 | – | – | -0.044 | – | – | 0 | -0.045 | -0.176 | – | 0.033 | 0.119 | – | 0.094 | 0.391 | -0.197 |
| WDR4 isoform 3 (UniProt P57081) | – | -0.157 | – | – | -0.041 | – | – | – | – | 0.08 | – | -0.126 | – | – | -0.031 | – | – | – | – | – |
| TMEM104 (UniProt Q8NE00) | -0.039 | – | -0.106 | – | – | -0.015 | -0.039 | – | -0.173 | – | 0.038 | 0.009 | -0.473 (active) | 0.126 | -0.046 | -0.012 | -0.126 | -0.09 | 0.082 | 0.058 |
| ULBP1 (UniProt Q9BZM6) | – | – | – | 0.009 | -0.088 | -0.014 | – | 0.051 | 0.053 | – | -0.038 | -0.132 | 0.112 | – | 0.428 (active) | 0.028 | 0 | -0.058 | 0.006 | 0.023 |
| TRIQK (UniProt Q629K1) | -0.059 | 0.007 | 0.104 | 0.114 | -0.022 | – | -0.173 | – | – | -0.041 | – | -0.054 | – | – | -0.028 | – | 0.014 | -0.011 | -0.004 | -0.007 |
| UBXN10 (UniProt Q96LJ8) | 0.027 | 0.054 | 0.058 | 0.085 | 0.007 | -0.071 | 0.037 | -0.264 | -0.024 | -0.068 | – | -0.145 | -0.017 | 0.026 | 0.107 | 0.059 | -0.115 | -0.045 | 0.038 | -0.026 |
| VPS72 isoform 2 (UniProt Q15906) | – | 0.119 | – | -0.473 (active) | -0.051 | 0.05 | – | 0.025 | -0.028 | 0.001 | 0.033 | -0.177 | 0.133 | -0.092 | -0.17 | -0.014 | -0.042 | -0.122 | -0.117 | 0.196 |
| XIAP (UniProt P98170) | – | -0.076 | – | -0.002 | -0.047 | -0.045 | – | 0.035 | 0 | 0 | -0.105 | -0.157 | -0.05 | 0 | -0.045 | 0.019 | -0.049 | – | – | – |
| TRPT1 isoform 4 (UniProt Q86TN4) | 0.11 | – | 0.033 | – | -1.08 (active) | – | -0.008 | – | – | – | -0.057 | – | -0.054 | – | – | 0.179 | 0.029 | 0.011 | 0.074 | 0.136 |
